# Data as given in paper PMC7862700, “An all-to-all approach to the identification of sequence-specific readers for epigenetic DNA modifications on cytosine”.
# Assays:
# Test in all cases: DAPPL (digital affinity profiling via proximity ligation, sequencing); 10 mM Tris-HCl pH 7.5, 50 mM NaCl, 1 mM DTT, 4% glycerol, room temperature, 30 min; GST-TFs on glutathione beads, 16-mer random dsDNA library, 0.1% formaldehyde crosslink after washing; high values mean tight binding
# FLI1 = target: T1, FLI1 (Homo sapiens, UniProt Q01543 1-452); settings: protein: recombinant; tags: N-terminal GST; dsDNA, one strand shown
# T1 sequence: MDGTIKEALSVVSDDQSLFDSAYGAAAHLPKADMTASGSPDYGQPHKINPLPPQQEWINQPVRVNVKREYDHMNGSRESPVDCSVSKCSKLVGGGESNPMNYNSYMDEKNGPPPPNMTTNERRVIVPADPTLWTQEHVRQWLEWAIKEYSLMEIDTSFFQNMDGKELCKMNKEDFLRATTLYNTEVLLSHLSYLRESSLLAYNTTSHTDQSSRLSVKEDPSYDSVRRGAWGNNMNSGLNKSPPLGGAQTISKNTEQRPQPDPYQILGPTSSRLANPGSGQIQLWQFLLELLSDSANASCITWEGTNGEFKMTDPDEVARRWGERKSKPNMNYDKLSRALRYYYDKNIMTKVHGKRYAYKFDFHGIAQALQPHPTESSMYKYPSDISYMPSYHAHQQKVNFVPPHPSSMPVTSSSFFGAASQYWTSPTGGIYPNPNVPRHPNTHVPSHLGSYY
# Procedure, shortened: (§1)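 Human transcription factors carrying a GST fusion were produced in yeast, bound to glutathione beads, tagged with DNA barcodes and pooled together with a tag-only sample. Each pool was held with 200 nmole of a random double-stranded 16-mer DNA library in Tris/NaCl/DTT/glycerol buffer for 30 min at room temperature, then washed, crosslinked in 0.1% formaldehyde, proximity-ligated with BsaI/T4 ligase (1 h, 37 °C), PCR-amplified and sequenced on an Illumina NextSeq500. Binding signal is the read frequency of each hexamer for a given factor divided by its frequency in the tag-only sample.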
# ELK1 = target: T2, ELK1 (Homo sapiens, UniProt P19419 1-428); settings: protein: recombinant; tags: N-terminal GST; dsDNA, one strand shown
# T2 sequence: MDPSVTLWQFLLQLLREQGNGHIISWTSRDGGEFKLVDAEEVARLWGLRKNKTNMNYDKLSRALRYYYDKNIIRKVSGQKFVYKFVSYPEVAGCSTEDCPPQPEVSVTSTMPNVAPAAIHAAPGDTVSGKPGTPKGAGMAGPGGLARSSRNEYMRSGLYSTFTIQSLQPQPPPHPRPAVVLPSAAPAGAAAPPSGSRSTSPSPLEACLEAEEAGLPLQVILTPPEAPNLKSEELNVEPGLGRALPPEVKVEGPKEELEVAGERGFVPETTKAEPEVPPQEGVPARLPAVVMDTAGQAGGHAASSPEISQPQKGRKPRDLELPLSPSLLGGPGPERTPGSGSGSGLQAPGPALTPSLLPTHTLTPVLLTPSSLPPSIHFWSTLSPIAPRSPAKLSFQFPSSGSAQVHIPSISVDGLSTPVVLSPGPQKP
# Procedure, shortened: as §1
# GABPA = target: T3, GABPA (Homo sapiens, UniProt Q06546 1-454); settings: protein: recombinant; tags: N-terminal GST; dsDNA, one strand shown
# T3 sequence: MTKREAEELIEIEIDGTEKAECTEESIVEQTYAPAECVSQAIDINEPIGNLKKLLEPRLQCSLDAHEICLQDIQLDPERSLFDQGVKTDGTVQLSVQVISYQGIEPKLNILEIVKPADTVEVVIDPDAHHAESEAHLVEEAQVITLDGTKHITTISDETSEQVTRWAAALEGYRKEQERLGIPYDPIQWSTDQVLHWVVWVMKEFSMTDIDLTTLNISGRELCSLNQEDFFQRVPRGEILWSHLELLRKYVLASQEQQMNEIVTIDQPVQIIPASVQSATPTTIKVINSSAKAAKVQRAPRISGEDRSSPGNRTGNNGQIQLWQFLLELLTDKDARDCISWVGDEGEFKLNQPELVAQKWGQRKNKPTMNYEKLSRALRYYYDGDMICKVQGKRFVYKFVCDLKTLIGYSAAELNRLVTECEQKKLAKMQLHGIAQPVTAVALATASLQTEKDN
# Procedure, shortened: as §1
# ERG = target: T4, ERG (Homo sapiens, UniProt P11308 1-479); settings: protein: recombinant; tags: N-terminal GST; dsDNA, one strand shown
# T4 sequence: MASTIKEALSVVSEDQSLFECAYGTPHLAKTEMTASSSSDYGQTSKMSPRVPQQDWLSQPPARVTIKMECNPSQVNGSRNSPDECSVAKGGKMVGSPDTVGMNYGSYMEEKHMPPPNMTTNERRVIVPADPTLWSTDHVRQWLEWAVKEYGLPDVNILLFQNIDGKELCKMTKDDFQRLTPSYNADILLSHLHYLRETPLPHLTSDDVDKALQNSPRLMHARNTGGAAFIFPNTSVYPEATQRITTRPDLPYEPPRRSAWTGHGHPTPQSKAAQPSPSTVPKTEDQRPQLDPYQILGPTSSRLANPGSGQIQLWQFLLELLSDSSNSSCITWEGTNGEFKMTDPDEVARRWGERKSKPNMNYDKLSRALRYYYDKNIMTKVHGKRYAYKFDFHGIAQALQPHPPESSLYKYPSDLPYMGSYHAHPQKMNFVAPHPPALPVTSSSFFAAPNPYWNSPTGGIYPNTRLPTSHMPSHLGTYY
# Procedure, shortened: as §1
# ELF1 = ELF1 (Homo sapiens, UniProt P32519 1-619); settings: protein: recombinant; tags: N-terminal GST; dsDNA, one strand shown
# Chain of ELF1 (P32519 whole entry): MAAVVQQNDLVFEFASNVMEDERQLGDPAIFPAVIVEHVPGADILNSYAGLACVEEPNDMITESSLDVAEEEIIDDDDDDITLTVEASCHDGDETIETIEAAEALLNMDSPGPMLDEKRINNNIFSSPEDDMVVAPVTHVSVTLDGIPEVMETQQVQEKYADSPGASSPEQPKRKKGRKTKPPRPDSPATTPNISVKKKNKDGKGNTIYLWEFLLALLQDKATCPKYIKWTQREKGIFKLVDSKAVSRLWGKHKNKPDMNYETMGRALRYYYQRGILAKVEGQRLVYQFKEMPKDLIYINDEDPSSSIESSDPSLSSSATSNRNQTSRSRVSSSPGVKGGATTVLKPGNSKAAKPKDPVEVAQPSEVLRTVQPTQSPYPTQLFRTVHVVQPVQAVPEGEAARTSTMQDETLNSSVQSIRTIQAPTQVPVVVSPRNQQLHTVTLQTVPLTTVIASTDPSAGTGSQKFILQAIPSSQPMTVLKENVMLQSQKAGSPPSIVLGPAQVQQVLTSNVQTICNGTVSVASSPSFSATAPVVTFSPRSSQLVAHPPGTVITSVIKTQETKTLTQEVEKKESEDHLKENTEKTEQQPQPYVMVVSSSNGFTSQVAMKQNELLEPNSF
# Procedure, shortened: as §1
# EHF = target: T5, EHF (Homo sapiens, UniProt Q9NZC4 1-300); settings: protein: recombinant; tags: N-terminal GST; dsDNA, one strand shown
# T5 sequence: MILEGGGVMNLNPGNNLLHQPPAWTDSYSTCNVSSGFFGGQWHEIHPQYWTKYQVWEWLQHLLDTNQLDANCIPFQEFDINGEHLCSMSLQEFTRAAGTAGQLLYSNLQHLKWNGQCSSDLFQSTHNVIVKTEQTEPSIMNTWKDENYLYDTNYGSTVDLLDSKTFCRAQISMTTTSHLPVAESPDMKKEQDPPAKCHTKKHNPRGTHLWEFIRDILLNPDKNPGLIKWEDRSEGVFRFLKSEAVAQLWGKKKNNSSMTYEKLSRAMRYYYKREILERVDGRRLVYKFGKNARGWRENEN
# Procedure, shortened: as §1
# SPI1 = SPI1 (Homo sapiens, UniProt P17947 1-270); settings: protein: recombinant; tags: N-terminal GST; dsDNA, one strand shown
# Procedure, shortened: as §1
# SPIB = SPIB (Homo sapiens, UniProt Q01892 1-262); settings: protein: recombinant; tags: N-terminal GST; dsDNA, one strand shown
# Chain of SPIB (Q01892 whole entry): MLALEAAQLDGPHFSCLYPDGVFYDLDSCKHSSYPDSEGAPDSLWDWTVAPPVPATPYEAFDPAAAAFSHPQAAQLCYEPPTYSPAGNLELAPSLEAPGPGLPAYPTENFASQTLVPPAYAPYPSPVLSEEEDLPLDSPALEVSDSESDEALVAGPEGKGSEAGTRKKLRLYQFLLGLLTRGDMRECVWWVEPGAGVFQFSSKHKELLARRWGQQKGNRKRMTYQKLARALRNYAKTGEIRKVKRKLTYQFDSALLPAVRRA
# Procedure, shortened: as §1
# ELK3 = target: T6, ELK3 (Homo sapiens, UniProt P41970 1-407); settings: protein: recombinant; tags: N-terminal GST; dsDNA, one strand shown
# T6 sequence: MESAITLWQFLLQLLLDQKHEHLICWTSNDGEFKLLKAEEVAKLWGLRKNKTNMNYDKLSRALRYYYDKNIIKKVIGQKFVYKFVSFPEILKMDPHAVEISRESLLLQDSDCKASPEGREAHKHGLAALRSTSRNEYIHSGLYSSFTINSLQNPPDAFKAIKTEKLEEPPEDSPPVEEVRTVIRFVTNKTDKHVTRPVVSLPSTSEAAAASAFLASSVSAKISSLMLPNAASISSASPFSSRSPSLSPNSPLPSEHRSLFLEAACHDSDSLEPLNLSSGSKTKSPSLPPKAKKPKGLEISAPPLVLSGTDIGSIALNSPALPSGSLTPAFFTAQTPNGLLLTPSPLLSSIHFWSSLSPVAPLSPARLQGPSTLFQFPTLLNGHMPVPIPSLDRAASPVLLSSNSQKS
# Procedure, shortened: as §1
# FEV = target: T7, FEV (Homo sapiens, UniProt Q99581 1-238); settings: protein: recombinant; tags: N-terminal GST; dsDNA, one strand shown
# T7 sequence: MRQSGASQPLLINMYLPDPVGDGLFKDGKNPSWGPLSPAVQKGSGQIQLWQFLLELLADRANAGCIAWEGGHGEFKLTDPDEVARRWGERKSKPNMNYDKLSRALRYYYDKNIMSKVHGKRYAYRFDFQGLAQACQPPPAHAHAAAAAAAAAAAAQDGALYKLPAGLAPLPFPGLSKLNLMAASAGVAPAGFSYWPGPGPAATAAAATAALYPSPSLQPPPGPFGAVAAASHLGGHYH
# Procedure, shortened: as §1
# ETV5 = ETV5 (Homo sapiens, UniProt P41161 1-510); settings: protein: recombinant; tags: N-terminal GST; dsDNA, one strand shown
# Chain of ETV5 (P41161 whole entry): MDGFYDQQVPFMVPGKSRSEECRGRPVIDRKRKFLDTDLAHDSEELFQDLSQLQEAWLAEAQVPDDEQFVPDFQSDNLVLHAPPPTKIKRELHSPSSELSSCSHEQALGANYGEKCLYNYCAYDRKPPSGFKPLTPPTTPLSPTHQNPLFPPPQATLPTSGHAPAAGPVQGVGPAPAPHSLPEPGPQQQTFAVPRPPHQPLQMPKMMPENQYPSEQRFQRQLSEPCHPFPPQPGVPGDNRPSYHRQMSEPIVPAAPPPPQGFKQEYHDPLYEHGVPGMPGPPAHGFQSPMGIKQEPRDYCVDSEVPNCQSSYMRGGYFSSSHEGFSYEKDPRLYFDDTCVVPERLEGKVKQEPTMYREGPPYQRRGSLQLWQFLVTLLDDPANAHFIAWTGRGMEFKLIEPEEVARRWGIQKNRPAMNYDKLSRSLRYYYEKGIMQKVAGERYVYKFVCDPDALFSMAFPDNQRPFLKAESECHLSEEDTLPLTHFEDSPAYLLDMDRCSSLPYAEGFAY
# Procedure, shortened: as §1
# HSF1 = HSF1 (Homo sapiens, UniProt Q00613 1-529); settings: protein: recombinant; tags: N-terminal GST; chain copies: 3; dsDNA, one strand shown
# Chain of HSF1 (Q00613 whole entry): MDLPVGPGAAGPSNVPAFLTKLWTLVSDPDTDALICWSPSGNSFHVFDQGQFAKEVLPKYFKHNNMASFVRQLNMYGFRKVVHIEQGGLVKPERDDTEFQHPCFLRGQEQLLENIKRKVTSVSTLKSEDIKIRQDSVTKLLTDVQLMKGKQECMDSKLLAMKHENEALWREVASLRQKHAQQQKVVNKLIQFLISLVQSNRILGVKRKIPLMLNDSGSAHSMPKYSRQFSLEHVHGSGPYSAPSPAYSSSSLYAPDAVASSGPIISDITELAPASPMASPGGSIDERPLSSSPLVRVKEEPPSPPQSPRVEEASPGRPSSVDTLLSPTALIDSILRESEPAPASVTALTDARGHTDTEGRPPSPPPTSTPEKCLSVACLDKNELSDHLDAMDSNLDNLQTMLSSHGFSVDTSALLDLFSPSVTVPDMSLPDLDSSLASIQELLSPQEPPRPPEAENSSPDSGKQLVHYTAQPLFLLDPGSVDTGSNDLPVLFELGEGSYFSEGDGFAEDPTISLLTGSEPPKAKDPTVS
# Procedure, shortened: as §1
# SPIC = target: T8, SPIC (Homo sapiens, UniProt Q8N5J4 1-248); settings: protein: recombinant; tags: N-terminal GST; dsDNA, one strand shown
# T8 sequence: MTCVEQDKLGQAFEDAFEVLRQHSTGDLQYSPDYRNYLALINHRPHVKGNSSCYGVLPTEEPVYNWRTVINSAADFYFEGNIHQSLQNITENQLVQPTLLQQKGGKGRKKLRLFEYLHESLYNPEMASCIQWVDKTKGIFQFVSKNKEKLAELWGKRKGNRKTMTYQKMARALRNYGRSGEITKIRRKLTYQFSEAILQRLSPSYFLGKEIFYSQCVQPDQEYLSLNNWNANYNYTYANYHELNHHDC
# Procedure, shortened: as §1
# ELF4 = ELF4 (Homo sapiens, UniProt Q99607 1-663); settings: protein: recombinant; tags: N-terminal GST; dsDNA, one strand shown
# Chain of ELF4 (Q99607 whole entry): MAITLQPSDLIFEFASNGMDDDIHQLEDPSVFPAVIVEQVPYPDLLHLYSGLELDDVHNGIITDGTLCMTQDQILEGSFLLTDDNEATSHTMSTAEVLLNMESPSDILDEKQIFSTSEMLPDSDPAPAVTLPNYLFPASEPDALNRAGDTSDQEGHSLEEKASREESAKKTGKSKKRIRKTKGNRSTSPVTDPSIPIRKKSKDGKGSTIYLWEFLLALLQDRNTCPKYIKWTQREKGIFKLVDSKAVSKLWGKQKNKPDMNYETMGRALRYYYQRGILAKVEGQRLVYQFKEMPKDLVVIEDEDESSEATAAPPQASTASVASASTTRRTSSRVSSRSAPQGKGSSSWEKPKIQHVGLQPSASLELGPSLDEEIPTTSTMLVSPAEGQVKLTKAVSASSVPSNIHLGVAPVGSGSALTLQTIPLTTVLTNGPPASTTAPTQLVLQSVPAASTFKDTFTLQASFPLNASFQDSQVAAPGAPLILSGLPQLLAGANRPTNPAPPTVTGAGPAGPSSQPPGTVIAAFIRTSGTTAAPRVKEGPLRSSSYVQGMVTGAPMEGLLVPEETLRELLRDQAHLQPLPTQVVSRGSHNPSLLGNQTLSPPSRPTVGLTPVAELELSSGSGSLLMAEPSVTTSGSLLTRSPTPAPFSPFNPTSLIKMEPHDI
# Procedure, shortened: as §1
# ELK4 = target: T9, ELK4 (Homo sapiens, UniProt P28324-2 1-405); settings: protein: recombinant; tags: N-terminal GST; dsDNA, one strand shown
# T9 sequence: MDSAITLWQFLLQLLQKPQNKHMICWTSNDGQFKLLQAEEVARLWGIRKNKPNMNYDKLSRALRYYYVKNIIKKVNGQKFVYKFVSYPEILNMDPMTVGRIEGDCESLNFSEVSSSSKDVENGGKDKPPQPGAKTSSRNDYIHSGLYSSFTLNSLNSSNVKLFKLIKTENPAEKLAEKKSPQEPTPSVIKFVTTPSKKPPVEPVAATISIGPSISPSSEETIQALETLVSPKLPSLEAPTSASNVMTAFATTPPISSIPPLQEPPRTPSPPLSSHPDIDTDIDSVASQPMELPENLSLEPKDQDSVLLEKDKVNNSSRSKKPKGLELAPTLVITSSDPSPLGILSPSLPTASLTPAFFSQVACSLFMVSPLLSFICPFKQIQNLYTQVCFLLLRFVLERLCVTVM
# Procedure, shortened: as §1
# ETV2 = target: T10, ETV2 (Homo sapiens, UniProt O00321 1-342); settings: protein: recombinant; tags: N-terminal GST; dsDNA, one strand shown
# T10 sequence: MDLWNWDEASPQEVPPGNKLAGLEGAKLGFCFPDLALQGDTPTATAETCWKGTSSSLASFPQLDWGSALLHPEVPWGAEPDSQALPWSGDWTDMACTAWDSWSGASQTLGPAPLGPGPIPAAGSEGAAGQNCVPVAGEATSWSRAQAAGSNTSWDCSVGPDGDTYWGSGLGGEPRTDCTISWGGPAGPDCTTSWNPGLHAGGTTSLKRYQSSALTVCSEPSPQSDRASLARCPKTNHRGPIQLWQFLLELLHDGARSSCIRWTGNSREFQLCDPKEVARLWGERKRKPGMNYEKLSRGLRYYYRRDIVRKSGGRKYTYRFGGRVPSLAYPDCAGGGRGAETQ
# Procedure, shortened: as §1
# ELF3 = target: T11, ELF3 (Homo sapiens, UniProt P78545 1-371); settings: protein: recombinant; tags: N-terminal GST; dsDNA, one strand shown
# T11 sequence: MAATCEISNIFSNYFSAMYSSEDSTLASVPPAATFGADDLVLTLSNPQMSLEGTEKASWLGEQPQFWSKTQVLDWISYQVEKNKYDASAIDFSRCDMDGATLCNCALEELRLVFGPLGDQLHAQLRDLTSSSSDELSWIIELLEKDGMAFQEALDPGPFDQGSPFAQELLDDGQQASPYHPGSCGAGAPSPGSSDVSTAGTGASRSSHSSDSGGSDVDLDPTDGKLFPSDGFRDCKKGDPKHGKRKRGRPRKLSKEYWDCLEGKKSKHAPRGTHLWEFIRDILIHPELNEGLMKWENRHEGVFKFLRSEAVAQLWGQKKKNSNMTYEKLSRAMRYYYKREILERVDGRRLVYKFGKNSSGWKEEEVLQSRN
# Procedure, shortened: as §1
# CRX = CRX (Homo sapiens, UniProt O43186 1-299); settings: protein: recombinant; tags: N-terminal GST; dsDNA, one strand shown
# Chain of CRX (O43186 whole entry): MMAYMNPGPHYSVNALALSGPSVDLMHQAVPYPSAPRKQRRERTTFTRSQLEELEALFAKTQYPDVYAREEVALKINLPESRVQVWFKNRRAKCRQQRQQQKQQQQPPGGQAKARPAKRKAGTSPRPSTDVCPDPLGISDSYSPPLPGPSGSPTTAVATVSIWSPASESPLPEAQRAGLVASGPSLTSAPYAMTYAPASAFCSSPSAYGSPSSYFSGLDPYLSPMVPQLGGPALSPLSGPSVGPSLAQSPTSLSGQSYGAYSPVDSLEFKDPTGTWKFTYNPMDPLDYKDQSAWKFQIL
# Procedure, shortened: as §1
# ETV1 = ETV1 (Homo sapiens, UniProt P50549 1-477); settings: protein: recombinant; tags: N-terminal GST; dsDNA, one strand shown
# Chain of ETV1 (P50549 whole entry): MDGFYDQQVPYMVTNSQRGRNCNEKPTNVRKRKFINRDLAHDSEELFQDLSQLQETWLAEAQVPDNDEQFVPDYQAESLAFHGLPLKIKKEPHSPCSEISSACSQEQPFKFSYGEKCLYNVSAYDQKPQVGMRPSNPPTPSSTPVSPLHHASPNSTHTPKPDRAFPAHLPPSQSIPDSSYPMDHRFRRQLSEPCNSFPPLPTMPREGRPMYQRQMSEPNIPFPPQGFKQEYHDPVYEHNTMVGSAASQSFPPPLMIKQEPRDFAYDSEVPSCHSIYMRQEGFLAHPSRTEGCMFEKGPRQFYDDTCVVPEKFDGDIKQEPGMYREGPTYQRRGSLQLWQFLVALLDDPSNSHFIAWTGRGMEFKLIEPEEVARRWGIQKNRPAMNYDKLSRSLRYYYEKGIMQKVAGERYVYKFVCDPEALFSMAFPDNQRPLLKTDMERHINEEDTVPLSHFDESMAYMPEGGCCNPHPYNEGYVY
# Procedure, shortened: as §1
sequence,measurement,setting,value
CTCCAG,binding signal,FLI1,"1.08 fold enrichment (6-mer frequency, TF over GST control)"
same,binding signal,ELK1,"1.12 fold enrichment (6-mer frequency, TF over GST control)"
same,binding signal,GABPA,"1.26 fold enrichment (6-mer frequency, TF over GST control)"
same,binding signal,ERG,"1.16 fold enrichment (6-mer frequency, TF over GST control)"
same,binding signal,ELF1,"1.19 fold enrichment (6-mer frequency, TF over GST control)"
same,binding signal,EHF,"1.17 fold enrichment (6-mer frequency, TF over GST control)"
same,binding signal,SPI1,"1.21 fold enrichment (6-mer frequency, TF over GST control)"
same,binding signal,SPIB,"1.23 fold enrichment (6-mer frequency, TF over GST control)"
same,binding signal,ELK3,"1.29 fold enrichment (6-mer frequency, TF over GST control)"
same,binding signal,FEV,"1.13 fold enrichment (6-mer frequency, TF over GST control)"
same,binding signal,ETV5,"1.17 fold enrichment (6-mer frequency, TF over GST control)"
same,binding signal,HSF1,"1.65 fold enrichment (6-mer frequency, TF over GST control)"
same,binding signal,SPIC,"1.16 fold enrichment (6-mer frequency, TF over GST control)"
same,binding signal,ELF4,"1.21 fold enrichment (6-mer frequency, TF over GST control)"
same,binding signal,ELK4,"1.18 fold enrichment (6-mer frequency, TF over GST control)"
same,binding signal,ETV2,"1.33 fold enrichment (6-mer frequency, TF over GST control)"
same,binding signal,ELF3,"1.02 fold enrichment (6-mer frequency, TF over GST control)"
same,binding signal,CRX,"1.1 fold enrichment (6-mer frequency, TF over GST control)"
same,binding signal,ETV1,"1.16 fold enrichment (6-mer frequency, TF over GST control)"
